# Laboratory results reported in the supplement of paper PMC6555819.
# Legend:
# Test in all cases: PBM binding z-score (relative to random genomic background probes); higher = stronger binding; sequences stand for … in GC…GCGATTGACAGCGTAGAATGAAGG
# [1] = test system: FXR:RXRa (NR concentration 270 nM, RXRa partner concentration 90 nM)
# Method in brief: (§1)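 Binding buffer was PBS pH 7.4 with 2% milk, 0.02% Triton X-100, 1 mM DTT, 0.2 mg/mL BSA and 0.4 mg/ml salmon testes DNA. In it, ligand-free nuclear receptor dimers were incubated 1 h on custom Agilent 4×180K protein-binding microarrays carrying double-stranded probes. Antibodies against each partner (one per run) detected binding, and z-scores were calculated against random background probes after regression normalization of scanned fluorescence.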
# [2] = test system: LXRa:RXRa (NR concentration 270 nM, RXRa partner concentration 90 nM)
# Method in brief: as §1
# [3] = test system: LXRa homodimer (NR concentration 270 nM)
# Method in brief: as §1
# [4] = test system: LXRb:RXRa (NR concentration 270 nM, RXRa partner concentration 90 nM)
# Method in brief: as §1
# [5] = test system: LXRb homodimer (NR concentration 270 nM)
# Method in brief: as §1
# [6] = test system: PPARa:RXRa (NR concentration 270 nM, RXRa partner concentration 90 nM)
# Method in brief: as §1
# [7] = test system: PPARg:RXRa (NR concentration 180 nM, RXRa partner concentration 90 nM)
# Method in brief: as §1
# [8] = test system: PPARg:RXRa 270nM:90nM, anti-RXR (NR concentration 270 nM, RXRa partner concentration 90 nM)
# Method in brief: as §1
# [9] = test system: PPARg:RXRa 30nM:10nM, anti-RXR (NR concentration 30 nM, RXRa partner concentration 10 nM)
# Method in brief: as §1
# [10] = test system: PPARg:RXRa 90nM:30nM, anti-RXR (NR concentration 90 nM, RXRa partner concentration 30 nM)
# Method in brief: as §1
# [11] = test system: PPARg:RXRa DBDmut IVT, anti-RXR (DBD mutation: RXRa K156A/R161A, NR concentration 270 nM, RXRa partner concentration 90 nM)
# Method in brief: as §1
# [12] = test system: PPARg:RXRa IVT, anti-PPARg (NR concentration 270 nM, RXRa partner concentration 90 nM)
# Method in brief: as §1
# [13] = test system: PPARg DBDmut:RXRa IVT, anti-PPARg (DBD mutation: PPARg1 K132A/R137A, NR concentration 270 nM, RXRa partner concentration 90 nM)
# Method in brief: as §1
# [14] = test system: PPARg DBDmut IVT, anti-PPARg (DBD mutation: PPARg1 K132A/R137A, NR concentration 270 nM)
# Method in brief: as §1
# [15] = test system: PPARg homodimer (NR concentration 180 nM)
# Method in brief: as §1
# [16] = test system: PXR:RXRa (NR concentration 270 nM, RXRa partner concentration 90 nM)
# Method in brief: as §1
# [17] = test system: PXR homodimer (NR concentration 270 nM)
# Method in brief: as §1
# [18] = test system: RARa:RXR (NR concentration 270 nM, RXRa partner concentration 90 nM)
# Method in brief: as §1
# [19] = test system: RARa homodimer (NR concentration 270 nM)
# Method in brief: as §1
Sequence,PBM binding z-score [1],PBM binding z-score [2],PBM binding z-score [3],PBM binding z-score [4],PBM binding z-score [5],PBM binding z-score [6],PBM binding z-score [7],PBM binding z-score [8],PBM binding z-score [9],PBM binding z-score [10],PBM binding z-score [11],PBM binding z-score [12],PBM binding z-score [13],PBM binding z-score [14],PBM binding z-score [15],PBM binding z-score [16],PBM binding z-score [17],PBM binding z-score [18],PBM binding z-score [19]
CGTCCAAGGTCACAGGAGGTCAGTGAAGACAGAT,7.67,7.39,4.32,5.97,0.764,6,6.76,6.69,3.37,5.61,4.02,5.26,0.184,-0.411,4.98,6.88,3.92,6.48,2.32
CCTCGGAGGACAGAAGGTCAGATCTGTCCGCTTT,1.34,1.57,0.283,1.25,-0.347,1.62,0.155,0.812,-0.772,0.0725,0.207,-0.0702,-0.934,-1.55,1.35,1.65,-0.42,1.98,0.321
AATACAGGGACATCGTAGGCCAGAGTACGCACAG,-0.0851,-0.29,0.107,-0.465,0.118,-0.329,1.07,-0.124,0.0369,0.0571,-0.376,0.372,0.226,0.0255,-0.207,-0.16,0.0295,-0.225,0.123
CGAACTAGGACATCCAGGACAGTGAATACATTGA,0.00191,-0.483,0.0183,-0.213,-0.407,0.451,1.35,0.774,0.322,0.462,5.1,4.07,0.493,0.652,0.302,-0.363,0.206,0.00684,0.136
TAGCCTAGGTCAGATCGGGGCAGTATACGCTATA,3.05,1.42,-0.378,1.22,0.212,1.93,0.989,1.43,0.0966,0.842,1.23,1.66,0.079,-0.613,-0.167,1.89,-0.84,0.828,-0.404
CGTTCAAGGTCATAGGAGGTCAGTGAAGACAGAT,7.91,7.81,5.4,6.52,1.26,6.19,6.82,6.49,2.97,5.27,3.95,5.26,1.34,2.03,5.42,6.86,5.84,6.33,3.73
AGTCCAAGTTCACTAGGTAACGTAAGATTCAGCT,1.35,1.68,0.49,0.985,0.056,2.69,2.6,2.95,0.796,1.91,2.21,3.58,1.01,0.63,0.72,2.45,2.13,1.17,0.555
CCTACTGGGCCAAGGTCATTGCTCAGTCAAAGCA,3.09,3.01,0.828,2.83,-0.46,3.63,3.88,4.33,1.07,3.55,3.53,4.65,0.15,-1.36,1.17,3.36,0.887,3.01,-0.436
CGTCAAAGTTCTAGGTAACGTAACAGAAAGCAGC,-0.164,-0.199,0.179,0.0595,-0.169,0.259,0.641,0.228,-0.178,0.017,1.41,1.83,0.454,0.457,0.283,-0.00995,-0.093,0.103,0.866
ACTAGTTGCTCAGCTGAGGTCACACACAATTCGG,2.75,2.94,1.75,3.4,0.214,3.4,1.17,1.69,0.448,1.24,0.944,1.76,0.496,1.18,1.91,4.3,1.44,4.26,0.561
CCTACTGGGCCACGAAAGGTAATTGATTCAGTGA,-0.128,-0.227,-0.337,-0.403,-0.777,1.1,1.63,1.38,-0.0637,0.669,5.29,5.07,0.766,-0.144,0.00713,-0.257,-0.335,-0.102,0.0551
CAGCCTAGGTGAGGGCCAGTATAGGAGGAACGTT,-0.516,-0.622,-0.626,-0.617,-1.21,-0.243,0.16,-0.421,-0.568,-0.607,0.681,0.776,-0.889,-1.52,-0.00134,-0.652,-0.633,-0.402,-0.758
ATTTGTAGGTTATCGGGTCATTCAGTTTGCGCAT,3.62,4.05,3.03,3.67,2.31,4.47,6.03,5.66,2.93,5.14,6.74,6.84,2.14,2.88,3.32,4.01,6.61,3.9,2.71
ACAGACAGGTGAGTGAAGGTCACTCAGCTGGACG,2.41,2.98,0.517,1.82,-0.302,2.61,1.51,1.98,0.232,1.46,0.842,2.27,0.253,0.153,1.49,3.66,0.106,2.82,0.0123
GCTGCTAGGTCAGGATGGTCAGCTAACGGGTACG,0.825,0.646,-0.251,0.268,-0.621,1.6,0.968,1.04,-0.242,0.479,2.74,3.02,-0.328,-0.66,0.599,0.108,-0.722,0.555,-0.167
CGAACTAAGTCATTGACAGGACAGTGAATAGTAA,-0.324,-0.239,-0.0692,-0.347,-0.466,-0.0981,0.241,0.0844,-0.211,-0.239,0.976,0.473,-0.569,0.367,-0.739,-0.093,-0.313,0.0796,0.472
CCTACTGGGCCAAAAATGTCATTGATGCCGATAA,-0.451,-0.771,-0.332,-0.343,-0.655,0.13,0.537,0.911,-0.0652,0.391,2.92,2.47,-0.355,-0.43,-0.472,-0.383,-0.24,-0.612,0.0407
CCTACTGGGCGAAGGTCATTGATCAGTCAAAGCA,2.76,2.99,0.677,2.83,-0.515,3.86,3.62,4.54,2.12,4.26,0.342,2.33,-1.21,-0.935,2.36,3.04,0.36,3.75,-0.327
CGTCCAAGGTCAACGCTAGGTCAGTGAAAGCATT,7.34,5.95,2.69,4.66,0.677,5.71,5.29,5.4,2.18,3.94,3.48,4.66,-0.0404,0.201,6.46,5.11,1.66,6.35,2.52
CCTAGCAGGCCAATCGGGGTCACTCAAGGCTTGA,4.42,4.3,0.394,3.97,-0.646,4.79,2.8,3.72,0.796,2.75,2.04,3.14,-0.484,-1.21,3.42,6.01,1.7,6.08,0.0938
CCTACTGGGCCATTCAGAGGTCATTGATCATATG,2.92,4.32,6.45,3.73,0.365,3.82,2.59,3.24,0.818,2.26,4.59,4.4,0.046,0.818,2.59,4.8,2.3,4.59,0.867
GATACAGAGTCAGCTAGAGGCCAGAGTATGGAAA,-0.527,-0.699,-0.703,-0.919,-1.16,-0.619,0.312,-0.242,-0.296,-0.352,-0.664,-0.657,-0.407,-0.534,-0.64,-0.537,-0.489,-0.487,-0.438
TAGCCTAGGCCATGGGCCAGTATACCACGCGAAC,-0.747,-0.914,-0.864,-1.07,-1.23,-0.56,0.326,-0.0896,-0.9,-0.67,-0.977,-0.175,-0.116,-1.11,-1.27,-0.806,-1.11,-0.86,-1.48
TAGCCTAGGTCAGATCGGGCCAGTCTACGCTATA,1.89,1.15,-0.542,0.223,-0.401,1.82,0.647,0.822,-0.388,0.205,0.403,1.41,-0.912,-0.787,-0.159,1.18,-0.895,1.05,-1.11
CAAACTAGGTCAAAGGTCAAAGTAGAGCCAACCA,8.58,7.15,5.51,7.55,2.88,7.99,13.8,11.5,13,13.8,8.23,9.26,5.64,3.48,4.85,7.02,2.18,8.45,2.42
CATACAGGGTCCGCTAGGCCAGAGTAGGGACGGC,-0.192,-0.435,-0.418,-0.869,-0.218,-1.11,0.155,-0.418,-0.876,-0.844,-1.42,-0.128,0.386,-0.456,-0.436,-0.819,-0.353,-0.535,-0.0023
ACTAGCAGGCCAAGAGTCACTCAAGATTAGTCCG,0.0217,-0.0111,-0.373,-0.29,-0.882,1.46,2.56,4.08,2.06,3.48,0.813,0.847,-0.175,-0.385,0.631,-0.105,-0.185,0.354,-0.112
TTTCCAAGGTGAAAGGTCGTTGATGCACGCCTTG,3.56,3.59,0.323,2.79,0.0398,5.37,7.96,7.33,6.06,7.82,2.51,4.72,0.923,0.85,1.64,4.23,0.161,5.56,-0.0268
CGAACTAAGTCATCCAGGACAGTGAATACATTGA,0.0178,-0.0444,0.135,-0.252,-0.311,0.0393,0.532,0.277,0.283,0.237,1.12,0.862,0.763,1.05,0.291,-0.153,-0.248,0.371,0.476
CTCGAAAGGTCGGTTGAGGTGAGTAAACGGATAA,2.7,1.73,-0.0936,1.39,-0.228,2.84,0.202,1.25,0.048,0.00835,-0.271,0.901,0.0903,-0.255,0.98,3,0.167,2.19,0.141
